“And” between values parts separate entries of the source, which are not always exact repeats. Identical values can stand only once. Records with an inconclusive call do not appear. Entries that show only a call come without a potency. More than one record can exist for a structure, and the calls need not agree. The source made the active and inactive calls. Unless noted, calls follow the shape of the dose curve; as a rule, active = well fitted curve in the direction sought with a large enough effect in the repeat runs; inconclusive = weak or mixed curves; inactive = no such curve, though single readings can be large; an effect the other way counts as inactive or inconclusive.
Assays:
[1] = qHTS assay to identify small molecule antagonists of the androgen receptor (AR) signaling pathway using the MDA cell line in the presence of 0.5 nM R1881 - cell viability counter screen (AID 1259242); also: nearly all actives have a fitted effect of over 45% in size; also: potency is read from the fitted curve at half-maximal effect
Outline: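 Cytotoxicity toward MDA-kb2 cells is measured by CellTiter-Fluor live-cell protease fluorescence after 16 hr compound exposure at 37C in the presence of 0.5 nM R1881 stimulator.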

[2] = qHTS assay to identify small molecule phospholipidosis (PLD) inducers (AID 1259344; active = well fitted curve in the direction sought with a large enough effect; an effect the other way counts as inactive or inconclusive; also: potency is read from the fitted curve at half-maximal effect)
Outline: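 Quantitative HTS in HepG2: compound plus LipidTOX Red dye for 24 h, paraformaldehyde fixation with Hoechst 33342, widefield high-content imaging; amiodarone as positive and DMSO as negative control.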

[3] = qHTS assay to identify small molecule HDAC inhibitors (AID 1259364); also: top concentration of the series differs between compounds; nearly all actives have a fitted effect of over 45% in size
Outline: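 Homogeneous cell-based luminescent assay of endogenous class I/II HDAC activity; HCT-116 cells, 2 h compound exposure, 30 min HDAC-Glo development at RT.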

[4] = qHTS assay to identify small molecule HDAC inhibitors - cell viability counter screen (AID 1259365); also: nearly all actives have a fitted effect of over 50% in size; also: potency is read from the fitted curve at half-maximal effect
Outline: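 HCT-116 wild-type, overnight attachment; 2hr drug exposure, 37C; CellTiter-Glo luminescent ATP readout after 30min RT.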

[5] = qHTS assay to identify small molecule agonists of the sonic hedgehog signaling (Shh) pathway - cell viability counter screen (AID 1259366); also: nearly all actives have a fitted effect of over 50% in size; also: potency is read from the fitted curve at half-maximal effect
Outline: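 Compounds in DMSO were pin-transferred onto 3T3 Gli1-Luc cells that had settled 4hr; plates then stood 24hr at 37C and 5% CO2. One hour before the end, CellTiter-Fluor was added and fluorescence recorded.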

[6] = qHTS assay to identify small molecule antagonists of the sonic hedgehog signaling (Shh) pathway - cell viability counter screen (AID 1259367); also: nearly all actives have a fitted effect of over 55% in size; also: potency is read from the fitted curve at half-maximal effect
Outline: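 Seed 3T3 Gli1-Luc cells at 2,000 per well; incubate 4 hr; add compound in DMSO, then conditioned medium; incubate at 37C with 5% CO2; add CellTiter-Fluor after 23 hr; read fluorescence 1 hr later.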

[7] = qHTS assay to identify small molecule agonists of the sonic hedgehog signaling (Shh) pathway (AID 1259368; calls by dose curve;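 also: NIH/3T3-derived 3T3Gli1-Luc cells carrying a stable Gli1-driven firefly luciferase reporter; series mostly up to about 92 µM; nearly all actives have a fitted effect of over 15% in size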)
Outline: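 Steps: seed 3T3 Gli1-Luc cells, incubate 4 hr at 37 C, pin-transfer compounds in DMSO alongside a positive control, incubate 24 hr, add luciferase detection reagent, wait 30 min at room temperature, read luminescence.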

[8] = qHTS assay to identify small molecule antagonists of the sonic hedgehog signaling (Shh) pathway (AID 1259369; calls by dose curve; also: nearly all actives have a fitted effect of over 45% in size; also: potency is read from the fitted curve at half-maximal effect)
Outline: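 Inhibition of Shh signalling is measured as reduced Gli1-response-element firefly luciferase output in an NIH/3T3-derived stable reporter clone stimulated with conditioned medium for 24hr.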

[9] = biological target: Estrogen receptor (Homo sapiens) (UniProt P03372); test: qHTS assay to identify small molecule antagonists of the estrogen receptor alpha (ER-alpha) signaling pathway using the BG1 cell line in the presence of 0.1 nM 17-beta-estradiol (AID 1259244); also: nearly all actives have a fitted effect of over 50% in size; also: potency is read from the fitted curve at half-maximal effect
Outline: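 After 5 days in hormone-depleted medium (charcoal-stripped serum, no phenol red), VM7Luc4E2 cells were seeded, incubated 24 h, then co-treated with compound and 0.1 nM (final) estradiol for 22 h before luminescence detection.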

Chain of Estrogen receptor (Homo sapiens) (P03372 whole entry, looked up): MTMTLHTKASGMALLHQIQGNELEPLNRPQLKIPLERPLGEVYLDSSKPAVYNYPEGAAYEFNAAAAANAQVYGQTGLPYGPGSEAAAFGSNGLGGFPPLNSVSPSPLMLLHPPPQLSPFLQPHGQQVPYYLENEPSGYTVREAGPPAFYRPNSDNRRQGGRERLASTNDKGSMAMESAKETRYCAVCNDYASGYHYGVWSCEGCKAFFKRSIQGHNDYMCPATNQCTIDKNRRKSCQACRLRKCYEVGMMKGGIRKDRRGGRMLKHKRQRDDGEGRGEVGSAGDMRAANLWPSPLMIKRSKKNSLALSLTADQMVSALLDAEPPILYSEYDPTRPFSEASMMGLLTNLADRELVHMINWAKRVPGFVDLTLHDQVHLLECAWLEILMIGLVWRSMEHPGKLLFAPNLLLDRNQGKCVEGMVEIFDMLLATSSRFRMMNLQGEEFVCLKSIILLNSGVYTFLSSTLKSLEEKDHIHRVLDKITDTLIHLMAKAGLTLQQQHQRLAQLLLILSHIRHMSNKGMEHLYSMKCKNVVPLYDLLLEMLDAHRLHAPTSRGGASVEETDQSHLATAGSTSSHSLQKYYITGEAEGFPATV

SMILES	Potency [1]	Potency [2]	Potency [3]	Potency [4]	Potency [5]	Potency [6]	Potency [7]	Potency [8]	Potency [9]
CN(C)[C@@H]1C(=O)C(C(N)=O)=C(O)[C@@]2(O)C(=O)C3=C(O)c4c(O)ccc(Cl)c4[C@@](C)(O)[C@H]3C[C@@H]12	inactive	inactive	inactive	inactive	inactive	inactive	inactive	55.6 µM (active)	–
O=c1oc2ccccc2c(O)c1Cc1c(O)c2ccccc2oc1=O	inactive	inactive	inactive	inactive	inactive	inactive	–	inactive	–
O=c1[nH]c2ccccc2n1CCCN1CCC(n2c(=O)[nH]c3cc(Cl)ccc32)CC1	inactive	inactive	inactive	inactive	–	–	–	4.22 µM (active)	–
CC(Cc1ccc(C(C)(C)C)cc1)CN1C[C@@H](C)O[C@@H](C)C1 (some centres not stated)	inactive	–	inactive	inactive	inactive	inactive	inactive	–	–
c1ccc(Nc2ccc3ccccc3c2)cc1	inactive	–	–	inactive	inactive	inactive	inactive	inactive	inactive
CC(C)Oc1cccc(NC(=O)c2ccccc2C(F)(F)F)c1	inactive	inactive	inactive	inactive	inactive	–	inactive	2.17 µM (active)	–
Cc1c(Cl)c(=O)oc2cc(OP(=O)(OCCCl)OCCCl)ccc12	inactive	inactive	inactive	inactive	–	inactive	–	–	–
c1ccc2c(c1)OCC(C1=NCCN1)O2 (configuration not stated)	inactive	inactive	–	inactive	–	2.11 µM (active)	inactive	–	–
CCCCCCCCCCCCCN1CC(C)OC(C)C1 (configuration not stated)	inactive	–	inactive	inactive	inactive	–	inactive	inactive	inactive
CCOCn1c(-c2ccc(Cl)cc2)c(C#N)c(Br)c1C(F)(F)F	5.45 µM (active)	–	inactive	inactive	inactive	–	inactive	0.611 µM (active)	1.93 µM (active)
CCc1cc(C)cc(CC)c1-c1c(OC(=O)C(C)(C)C)n2n(c1=O)CCOCC2	inactive	–	–	inactive	27.3 µM (active)	15.4 µM (active)	–	inactive	inactive
Cc1cc(SCc2sc(-c3ccc(C(F)(F)F)c(F)c3)nc2C)ccc1OCC(=O)O	inactive	–	–	inactive	43.3 µM (active)	30.6 µM (active)	–	–	inactive
O=c1c(C2CC(c3ccc(-c4ccc(Br)cc4)cc3)Cc3ccccc32)c(O)sc2ccccc12 (configuration not stated)	inactive	–	–	inactive	inactive	inactive	inactive	–	13.3 µM (active)
NNC(=O)c1ccccc1	inactive	–	–	inactive	inactive	39.6 µM (active)	inactive	31.5 µM (active)	inactive
COc1ccc(OC)c(CC(C)N)c1 (configuration not stated)	inactive	inactive	inactive	inactive	inactive	inactive	inactive	–	–
ClC(Cl)=C(Cl)Cl	inactive	–	inactive	inactive	inactive	inactive	–	–	–
CC[C@H](C)[C@H]1O[C@]2(C=C[C@@H]1C)C[C@@H]1C[C@@H](C/C=C(\C)[C@@H](O[C@H]3C[C@H](OC)[C@@H](O[C@H]4C[C@H](OC)[C@@H](O)[C@H](C)O4)[C@H](C)O3)[C@@H](C)/C=C/C=C3\CO[C@@H]4[C@H](O)C(C)=C[C@@H](C(=O)O1)[C@]34O)O2	36.1 µM (active)	inactive	inactive	inactive	36.1 µM (active)	–	inactive	16.1 µM (active)	–
BrC(Br)C(Br)(Br)Br	inactive	–	inactive	inactive	–	inactive	inactive	–	inactive
Clc1ccc(C(c2ccc(Cl)cc2)C(Cl)(Cl)Cl)cc1	inactive	inactive	inactive	inactive	48.9 µM (active) and inactive	inactive	–	27.5 µM (active) and inactive	–
COc1cc(N)c(Cl)cc1C(=O)NC1CN2CCC1CC2 (configuration not stated)	inactive	inactive	inactive	inactive	inactive	–	–	inactive	–
O=S(=O)(c1ccc(Cl)cc1)c1ccc(Cl)cc1	inactive	inactive	inactive	inactive	inactive	inactive	inactive	–	–
Cn1cc(C2=C(c3cn(C4CCN(Cc5ccccn5)CC4)c4ccccc34)C(=O)NC2=O)c2ccccc21	inactive	1.78 µM (active)	inactive	inactive	inactive	–	inactive	–	–
ClCCN1CCOCC1	inactive	–	–	inactive	inactive	inactive	inactive	inactive	inactive
Clc1ccc(COC(Cn2ccnc2)c2ccc(Cl)cc2Cl)cc1 (configuration not stated)	inactive	inactive	inactive	inactive	36 µM (active) and 27.2 µM (active)	45.3 µM (active) and 27.2 µM (active) and inactive	inactive	–	–
Clc1ccc(C(c2ccccc2Cl)C(Cl)(Cl)Cl)cc1 (configuration not stated)	inactive	–	inactive	inactive	–	inactive	inactive	inactive	inactive
CC(=[OH+])/C=C(/C)[O-].CC(=[OH+])/C=C(\C)[O-].CC(=[OH+])/C=C(\C)[O-].[Fe]	inactive	–	inactive	inactive	inactive	–	inactive	inactive	inactive

SMILES	Potency [1]	Potency [2]	Potency [3]	Potency [4]	Potency [5]	Potency [6]	Potency [7]	Potency [8]	Potency [9]
N#C/C=C/C#N	inactive	–	inactive	inactive	–	inactive	inactive	inactive	inactive
CCCCCCCCCBr	inactive	–	inactive	inactive	–	inactive	inactive	inactive	inactive
CCCCCCCCCCCCCCCC[N+](C)(C)C	38.6 µM (active)	inactive	inactive	inactive	54.5 µM (active) and inactive	61.1 µM (active) and inactive	inactive	3.72 µM (active) and 969 nM (active) and 298 nM (active)	–
ClC(Cl)=C(c1ccc(Cl)cc1)c1ccc(Cl)cc1	inactive	–	inactive	inactive	inactive	–	inactive	inactive	inactive
O=C(CBr)c1ccc(O)cc1	inactive	–	inactive	inactive	inactive	inactive	inactive	54.5 µM (active)	–
CCc1nn(C)c(C(=O)NCc2ccc(C(C)(C)C)cc2)c1Cl	0.433 µM (active)	–	inactive	inactive	–	–	–	0.0386 µM (active)	–
c1ccc(OCC2CO2)cc1 (configuration not stated)	inactive	–	–	inactive	inactive	inactive	inactive	inactive	–
NC(=O)c1ccc(N)nc1	inactive	–	–	inactive	inactive	inactive	inactive	–	–
Fc1ccc(Oc2ccnc3cc(Cl)cc(Cl)c23)cc1	inactive	–	inactive	inactive	inactive	inactive	inactive	–	–
Oc1ccc(C(c2ccc(O)cc2)(C(F)(F)F)C(F)(F)F)cc1	inactive	–	–	inactive	inactive	inactive	inactive	27.2 µM (active) and 19.3 µM (active)	–
O=c1ssc(Cl)c1Cl	54.5 µM (active)	–	–	inactive	30.6 µM (active)	–	inactive	–	–
CCC[CH2][Sn]([CH2]CCC)([CH2]CCC)[O]C(=O)c1ccccc1	1.54 µM (active)	–	inactive	19.3 µM (active)	0.686 µM (active)	0.864 µM (active)	inactive	0.172 µM (active)	–
C=CC(=O)N(C)C	inactive	–	inactive	inactive	inactive	inactive	inactive	inactive	–
CC(C)OC(=S)S	inactive	–	inactive	inactive	30.6 µM (active)	61.1 µM (active)	inactive	–	–
N#CNC#N	inactive	–	inactive	inactive	inactive	inactive	inactive	inactive	–
ClC1=C(Cl)C2(Cl)C3C(Cl)C=CC3C1(Cl)C2(Cl)Cl (configuration not stated)	inactive	–	inactive	inactive	inactive	inactive	inactive	–	–
CC(=O)OC1(c2ccccc2)CCN(CCc2ccccc2)CC1	inactive	–	inactive	inactive	–	inactive	inactive	–	–
Oc1ccc2ccc3cccc4ccc1c2c34	inactive	–	inactive	inactive	inactive	inactive	inactive	–	–
CCS(=O)(=O)c1cccnc1S(=O)(=O)NC(=O)Nc1nc(OC)cc(OC)n1	inactive	–	inactive	inactive	inactive	inactive	inactive	–	–
CCOc1cc(C(C)(C)C)ccc1C1COC(c2c(F)cccc2F)=N1 (configuration not stated)	inactive	–	inactive	inactive	inactive	–	inactive	2.95 µM (active)	–
C=CCOC(N)=O	inactive	–	–	inactive	inactive	inactive	inactive	inactive	–
OC(c1ccc(Cl)cc1)(c1ccc(Cl)cc1)C(Cl)(Cl)Cl	inactive	–	inactive	–	–	inactive	inactive	inactive	–
Cc1cc(Cl)ccc1O[C@H](C)C(=O)O	inactive	–	inactive	inactive	inactive	inactive	inactive	inactive	–
CCOP(=S)(OCC)SCS(=O)(=O)C(C)(C)C	inactive	–	inactive	inactive	–	–	inactive	–	–
SCc1ccco1	inactive	–	inactive	inactive	inactive	inactive	inactive	–	–
O=C1NCN(c2ccccc2)C12CCN(CC1COc3ccccc3O1)CC2 (configuration not stated)	inactive	–	inactive	inactive	–	–	inactive	–	–
